Screening data deposited in PubChem by several laboratories.
MEKK2 WT-MEK5: modulators of MEK5 binding to wildtype MEKK2, primary screen, biochemical, multiplex bead flow cytometry, Alexa488-MEK5; Mitogen-activated protein kinase kinase kinase 2 (Homo sapiens), Q9Y2U5; Alexa488-MEK5 binding to MEKK2 WT; actives lie on both sides; binding response (% of control), % at 10 µM; actives 1.1% (n = 290,000); in the data active = binding response below about 67% or above about 130%
MEKK3 PB1 HTS: modulators of MEKK3-MEK5 PB1 binding, primary screen, biochemical, wildtype MEKK3, multiplex bead flow cytometry, Alexa488-MEK5 | Mitogen-activated protein kinase kinase kinase 3 (Homo sapiens), Q99759 | actives 1.4% (n = 290,000) | binding response (% of control), % at 10 µM | bead-based flow cytometry, Alexa488-MEK5 binding to MEKK3; actives lie on both sides; 0 = blocked by unlabeled MEK5, 100 = vehicle;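 active = binding response more than 3 SD above or below the average of its plate-row segment, actives on both sides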;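 also: Alexa488 bead fluorescence after subtracting the streptavidin-only scavenger bead signal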
Target sequence (Q99759 whole entry, looked up): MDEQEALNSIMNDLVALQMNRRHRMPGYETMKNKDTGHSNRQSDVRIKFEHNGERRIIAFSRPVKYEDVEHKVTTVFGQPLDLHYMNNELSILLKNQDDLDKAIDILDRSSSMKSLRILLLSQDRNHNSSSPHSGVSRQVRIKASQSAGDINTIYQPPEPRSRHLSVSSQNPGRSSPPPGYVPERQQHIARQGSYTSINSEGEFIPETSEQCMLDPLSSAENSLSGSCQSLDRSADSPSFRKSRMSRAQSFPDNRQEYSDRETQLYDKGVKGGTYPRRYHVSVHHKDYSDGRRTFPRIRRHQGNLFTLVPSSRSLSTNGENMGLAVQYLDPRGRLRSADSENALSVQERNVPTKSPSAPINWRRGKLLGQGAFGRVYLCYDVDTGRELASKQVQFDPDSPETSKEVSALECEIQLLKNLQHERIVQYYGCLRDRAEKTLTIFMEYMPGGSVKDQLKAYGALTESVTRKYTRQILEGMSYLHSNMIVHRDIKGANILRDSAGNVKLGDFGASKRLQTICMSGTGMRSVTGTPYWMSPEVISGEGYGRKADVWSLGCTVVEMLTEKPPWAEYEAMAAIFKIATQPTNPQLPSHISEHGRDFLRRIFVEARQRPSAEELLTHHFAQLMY
MEKK2mut PB1 HTS: MEK5 binding signal on mutant MEKK2 PB1, primary screen, biochemical, multiplex bead flow cytometry, Alexa488-MEK5; Alexa488-MEK5 binding to MEKK2 mutant; percent response, % at 10 µM; actives 0.35% (n = 290,000); AID 1530, 2009; in the data active = percent response above about 24%, passing the limit was not always enough
UBC13 polyUb: UBC13 polyubiquitin chain formation inhibitors, primary screen, biochemical, TR-FRET, uHTS | actives 0.47% (n = 330,000) | inhibition, % at 20 µM | AID 485273, 2010 | Ubiquitin-conjugating enzyme E2 N (Homo sapiens), P61088; in the data active = inhibition above about 45%, passing the limit was not always enough
MEKK2wt confirm: modulators of MEK5 binding to wildtype MEKK2, confirmation, biochemical, single concentration, multiplex bead flow cytometry | shares compounds with MEKK3 PB1 HTS | AID 1892, 2009 | Alexa488-MEK5 binding to MEKK2 WT; actives lie on both sides | actives 2.4% (n = 5,900) | binding response (% of control), % at 10 µM; in the data active = binding response below about 16% or above about 210%; inactive = in between
MEKK2mut-MEK5: mutant MEKK2 PB1-MEK5 binding signal retest – biochemical, single concentration, multiplex bead flow cytometry, confirmation. shares compounds with MEKK3 PB1 HTS. percent response, % at 10 µM. actives 2% (n = 5,900). Alexa488-MEK5 binding to MEKK2 mutant; in the data active = percent response mostly above about 71%, no sharp cut-off; inactive = mostly below about 38%;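 also: higher means compound restores mutant binding toward wildtype level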
MEKK3 confirm: MEKK3 wild-type PB1 binding to MEK5, inhibitors, confirmation, biochemical, bead multiplex flow cytometry, single concentration, wildtype. actives 1.8% (n = 5,900). Alexa488-MEK5 binding to MEKK3; active compounds read low. shares compounds with MEKK3 PB1 HTS. binding response (% of control), % at 10 µM. AID 1894, 2009;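 active = binding response below 72% of control, or above a set upper limit, though filed actives all read lower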;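 also: 100% = DMSO only wells and 0% = binding blocked by excess unlabeled MEK5; lower values mean stronger disruption of MEK5 binding to MEKK3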
An asterisk follows results filed as active; . = not tested or not shown; ! = not active in a repeat; [ ] = dose if it differs, or a comment. Hits are enriched below; roughly 2.3% of the tested compounds scored in any of these assays.

SMILES | MEKK2 WT-MEK5 | MEKK3 PB1 HTS | MEKK2mut PB1 HTS | UBC13 polyUb | MEKK2wt confirm | MEKK2mut-MEK5 | MEKK3 confirm
O=C1CC2(CCN(C(=O)c3ccc(Br)cc3)CC2)Oc2ccccc21 | . | . | . | -4.6 | . | . | .
Cc1ccc(CNC(=O)CN(C2CCCCC2)S(C)(=O)=O)cc1 | 55.0*[inhibitor] | 67.0*[inhibitor] | 5.0 | -0.6 | 102.0 | -3.0 | 102.0
CCOC(=O)CC(=O)CSc1nccc(-c2cccnc2)n1 | 54.0 | 43.0*[inhibitor] | -23.0 | 0.0 | 95.0 | -8.0 | 97.0
COc1ccccc1OCC(=O)N1CCN(c2ccccc2OC)CC1 | 102.0 | 103.0 | 3.0 | -5.5 | . | . | .
Cc1ccccc1C(=O)Nc1ccccc1C(=O)N1CCC(C)CC1 | 96.0 | 99.0 | -1.0 | 0.0 | . | . | .
Cc1ccc(C(=O)CN(C(=O)c2ccc(Cl)c(Cl)c2)N2C(=O)C3C4C=CC(C4)C3C2=O)cc1 (configuration not stated) | 86.0 | 82.0*[inhibitor] | -10.0 | 3.5 | 100.0 | 0.0 | 100.0
COc1ccc2[nH]cc(CCNC(=O)c3ccc4ccccc4n3)c2c1 | 105.0 | 107.0 | 8.0 | 7.9 | . | . | .
CC(C)(C)c1ccc(C(=O)OCC(=O)Nc2sc3c(c2C#N)CCC3)cc1 | 106.0 | 132.0* | 1.0 | 4.3 | 76.0 | -19.0 | 74.0
Cc1cc2oc(=O)cc(CSc3nnc(C)n3N)c2cc1C(C)C | 100.0 | 101.0 | -1.0 | -1.0 | . | . | .
CN(C)c1ccc(/C=N/NC(=O)c2ccco2)cc1 | 111.0 | 130.0* | 1.0 | -9.0 | 102.0 | 6.0 | 104.0
CCCOc1ccc(C(=O)Nc2c[nH]c(=O)[nH]c2=O)cc1 | 110.0 | 103.0 | 5.0 | 6.4 | . | . | .
COc1ccc(NC(=O)N2CCN(c3ccc([N+](=O)[O-])cc3)CC2)cc1 | 91.0 | 101.0 | -9.0 | -3.3 | . | . | .
N#CC1=C(S)N(c2ccccc2)C(c2ccc(-c3cccc(Cl)c3)o2)NC1=O (configuration not stated) | 101.0 | 130.0* | 0.0 | -11.1 | 95.0 | -7.0 | 100.0
Cc1cccc(C(=O)OCC(=O)c2c(C)[nH]c3ccccc23)c1O | . | . | . | 5.4 | . | . | .
O=C(CCc1nc2ccccc2s1)NC1CCOC1=O (configuration not stated) | 107.0 | 99.0 | -2.0 | 2.6 | . | . | .
Cc1ccc2oc(=O)n(CC(=O)OCCC(C)C)c2c1 | 71.0 | 74.0*[inhibitor] | -3.0 | 12.8 | 102.0 | -4.0 | 101.0
CCc1cc2cc(C(=O)N3CCN(Cc4ccccc4)CC3)sc2s1 | 91.0 | 77.0*[inhibitor] | -13.0 | 15.1 | 89.0 | -11.0 | 85.0
COc1cccc(C(=O)N2CCC(n3nccc3NC(=O)C(OC)c3ccccc3)CC2)c1 (configuration not stated) | 103.0 | 103.0 | 8.0 | -0.3 | . | . | .
O=C(NCc1ccco1)C1CC(c2ccc(Cl)cc2)=NO1 (configuration not stated) | 92.0 | 100.0 | -6.0 | -3.7 | . | . | .
Cc1cccc(CC(=O)c2c[nH]c3ccccc23)c1 | 98.0 | 96.0 | -3.0 | 9.9 | . | . | .
COc1ccc(C2c3ccc4ccccc4c3Oc3ncn(CCN(C)C)c(=N)c32)cc1 (configuration not stated) | 157.0* | 106.0 | 29.0* | 35.0 | 124.0 | 15.0 | 105.0
Cn1c(Cc2ccc3c(c2)OCO3)nnc1SCC(=O)NC(C)(C)C | 64.0 | 65.0*[inhibitor] | -12.0 | -2.7 | 104.0 | -2.0 | 103.0
Cc1ccc(NC(=O)CSc2n[nH]c(C)c2[N+](=O)[O-])cc1 | 100.0 | 101.0 | -2.0 | 7.3 | . | . | .
Clc1ccc(/C(Cc2nc3ccccc3[nH]2)=N\Nc2ccccc2)cc1 | 153.0* | 110.0 | 42.0 | -14.1 | 138.0 | 13.0 | 108.0
COc1ccc(CCNC(=O)CC2SC(=NCCc3ccccc3)NC2=O)cc1OC (configuration not stated) | 96.0 | 97.0 | -2.0 | -8.4 | . | . | .
SMILES | MEKK2 WT-MEK5 | MEKK3 PB1 HTS | MEKK2mut PB1 HTS | UBC13 polyUb | MEKK2wt confirm | MEKK2mut-MEK5 | MEKK3 confirm
O=S1(=O)CC(O)C(NCc2cccnc2)C1 (configuration not stated) | 89.0 | 82.0*[inhibitor] | -11.0 | -3.2 | 100.0 | -2.0 | 103.0
C=CCC1(CC=C)CCCN1Cc1nc(COc2ccccc2)no1 | 109.0 | 97.0 | 18.0 | 20.7 | . | . | .
O=S(=O)(c1cccc(F)c1)N1CCN(Cc2ccc3c(c2)OCO3)CC1 | 68.0 | 58.0*[inhibitor] | -7.0 | 8.8 | 104.0 | 10.0 | 107.0
CCOC(=O)/C(C#N)=N\Nc1cc(Cl)ccc1OC | 101.0 | 100.0 | 5.0 | 2.3 | . | . | .
Cc1cc(C)cc(NC(=S)Nc2cccc3cnccc23)c1 | 140.0* | 107.0 | 7.0 | -67.8 | 107.0 | 3.0 | 103.0
Cc1cc(C(=O)C(=O)NC(C)C)c(C)n1-c1ccc([N+](=O)[O-])cc1 | 89.0 | 80.0*[inhibitor] | -3.0 | 3.0 | 99.0 | -2.0 | 100.0
COc1ccccc1-n1cnnc1SC(C)C(=O)Nc1ccc(NC(C)=O)cc1 (configuration not stated) | 56.0*[inhibitor] | 96.0 | -5.0 | 0.3 | 95.0 | -5.0 | 97.0
CC(=O)CSc1cc(C)nc2c(-c3ccccc3)c(C)nn12 | 122.0 | 129.0* | 22.0 | 0.3 | 97.0 | 2.0 | 104.0
O=C(NC(=S)N1CCOCC1)C12CCC3CC(CC(C3)C1)C2 | 99.0 | 134.0* | 2.0 | 9.4 | 96.0 | -4.0 | 100.0
O=C(COC(=O)c1ccccn1)NC(=O)c1ccccc1 | . | . | . | 2.5 | . | . | .
CCOC(=O)N1CCN(C(=O)CSc2ccc(-c3ccc(OC)c(OC)c3)nn2)CC1 | 104.0 | 103.0 | 8.0 | -11.7 | . | . | .
CCc1nnc(NC(=O)c2c(OC)cccc2OC)s1 | 96.0 | 99.0 | 2.0 | 0.6 | . | . | .
C=CCNc1nc(N2CCCCC2)c(C#N)c2c1CN(Cc1ccccc1)CC2 | 130.0 | 105.0 | 14.0 | -5.2 | . | . | .
CC(C)CC(=O)NC(=S)Nc1nc(-c2ccccc2)cs1 | 104.0 | 108.0 | -2.0 | . | . | . | .
CCc1ccc(NC(=O)C(C)Oc2nnc(-c3cccs3)c(-c3cccs3)n2)cc1 (configuration not stated) | 93.0 | 104.0 | 4.0 | -45.1 | . | . | .
COc1cc(NS(=O)(=O)c2ccc(NC(=S)NC(=O)C(C)(C)C)cc2)nc(OC)n1 | 51.0 | 38.0*[inhibitor] | -23.0 | -0.2 | 98.0 | 0.0 | 105.0
CN1CCN(CCC2Oc3cc([N+](=O)[O-])ccc3NC2=O)CC1 (configuration not stated) | 84.0 | 98.0 | -6.0 | -13.4 | . | . | .
